The source made the active and inactive calls.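 The calls were made as follows: active = at least 20% inhibition of 6-phosphogluconate dehydrogenase activity; inactive = the rest.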
The compounds below were run against 6-phosphogluconate dehydrogenase, decarboxylating (Homo sapiens) (UniProt P52209) (assay: 6PGD enzyme inhibitors, primary screen, biochemical, human, recombinant enzyme, NADPH absorbance (AID 1159550)). Settings: recombinant 6PGD, NADPH absorbance 341 nm; at 10 µM; stronger effect = higher value.
6-phosphogluconate dehydrogenase, decarboxylating (Homo sapiens), sequence (P52209 whole entry, looked up): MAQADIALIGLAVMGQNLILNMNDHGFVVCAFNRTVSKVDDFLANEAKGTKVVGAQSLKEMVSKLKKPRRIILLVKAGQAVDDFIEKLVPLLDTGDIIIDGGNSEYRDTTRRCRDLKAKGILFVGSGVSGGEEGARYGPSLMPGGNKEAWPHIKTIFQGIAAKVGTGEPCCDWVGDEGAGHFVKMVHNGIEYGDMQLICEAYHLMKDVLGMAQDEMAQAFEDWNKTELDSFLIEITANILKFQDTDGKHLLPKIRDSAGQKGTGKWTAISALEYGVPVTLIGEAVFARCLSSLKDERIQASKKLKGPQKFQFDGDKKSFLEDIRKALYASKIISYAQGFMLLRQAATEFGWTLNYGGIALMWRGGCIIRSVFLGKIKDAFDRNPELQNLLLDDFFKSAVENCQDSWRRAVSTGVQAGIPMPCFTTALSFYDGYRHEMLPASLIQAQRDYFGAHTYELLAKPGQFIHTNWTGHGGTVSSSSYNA
With O=C(O)[C@H]1CCCNC1 the inhibition was 2.88% (inactive).
With CC(=O)OC1CCC2(C)C(CCC3(C)C2CC=C2C4CC(C)(C)CCC4(C)CCC23C)C1(C)C (stereo not given) the inhibition was 3.75% (inactive).
In the case of CC(=O)c1ccc(O)c(CC=C(C)C)c1, the inhibition was 18.5% (inactive).
For O=c1c(O)cccc2c([C@H]3Oc4cc(O)cc(O)c4C[C@H]3O)cc(O)c(O)c12, the inhibition was 3.21% (inactive).
In the case of CC(=O)OCC(=O)[C@@]1(O)CC[C@H]2[C@@H]3CC[C@@H]4C[C@H](O)CC[C@]4(C)[C@H]3C(=O)C[C@@]21C, the inhibition was -7.21% (inactive).
In the case of COc1ccc2c(c1)[C@@]1(C)CC[C@@H](O)C[C@@H]1CC2, the inhibition was 13.3% (inactive).
In the case of O=C(Oc1cc([C@H]2Oc3cc(O)cc(O)c3C[C@H]2O)cc2c([C@H]3Oc4cc(O)cc(O)c4C[C@H]3O)cc(O)c(OC(=O)c3cc(O)c(O)c(O)c3)c2c1=O)c1cc(O)c(O)c(O)c1, the inhibition was -0.352% (inactive).
With O=C(O[C@@H]1Cc2c(O)cc(O)cc2O[C@@H]1c1cc(O)c(=O)c2c(O)c(O)cc([C@H]3Oc4cc(O)cc(O)c4C[C@H]3O)c2c1)c1cc(O)c(O)c(O)c1 the inhibition was 8.68% (inactive).
In the case of C[C@]12CC[C@@H](O)C[C@H]1CC[C@@H]1[C@@H]2C(=O)C[C@@]2(C)[C@H]1CC[C@]2(O)C(=O)CO, the inhibition was -17% (inactive).
With CC(=O)O[C@H]1CC[C@]2(C)C(C[C@H](OC(C)=O)[C@]3(C)C4=CC(=O)O[C@H](c5ccoc5)[C@@]4(C)CCC23)C1(C)C (stereo not given in full) the inhibition was -15.5% (inactive).
In the case of COc1ccc(-c2cc(=O)c3c(O)cc(O[C@H]4O[C@H](CO[C@@H]5O[C@@H](C)[C@H](O)[C@@H](O)[C@H]5O)[C@@H](O)[C@H](O)[C@H]4O)cc3o2)cc1, the inhibition was 17.5% (inactive).
With NCC1O[C@@H](O[C@H]2C(O)C(O[C@@H]3OC(CO)[C@H](O)[C@H](N)C3O)[C@@H](N)C[C@H]2N)C(O)[C@@H](O)[C@H]1O (stereo not given in full) the inhibition was -2.65% (inactive).
With OC[C@H]1O[C@@H](O[C@H]2[C@H](O)[C@@H](O)[C@H](O)O[C@@H]2CO)[C@H](O)[C@@H](O)[C@@H]1O the inhibition was -3.99% (inactive).
With COc1ccccc1-c1cc(=O)c2cccc(OC)c2o1 the inhibition was 4.44% (inactive).
In the case of CC1OC(OC2C(Oc3cc(O)c4c(=O)cc(-c5ccc(O)cc5)oc4c3)OC(CO)C(O)C2O)C(O)C(O)C1O (stereo not given), the inhibition was -11.1% (inactive).
For Nc1nc2[nH]c(=O)c(=O)[nH]c2c(=O)[nH]1, the inhibition was 13.8% (inactive).
For COc1cc2c(cc1OC)[C@H]1Cc3ccc(OC)c(OC)c3CN1CC2, the inhibition was 6.86% (inactive).
In the case of O=C(O[C@@H]1Cc2c(O)cc(O)cc2O[C@@H]1c1cc(O)c(O)c(O)c1-c1c([C@H]2Oc3cc(O)cc(O)c3C[C@H]2O)cc(O)c(O)c1O)c1cc(O)c(O)c(O)c1, the inhibition was 1.5% (inactive).
For CC(=O)OC1CC2C(C)(C)C(=O)C=CC2(C)C2CCC3(C)C(c4ccoc4)OC(=O)C4OC43C12C (stereo not given), the inhibition was -18.7% (inactive).
With CC(=O)C1CCC2C3CC=C4CC(O)CCC4(C)C3CCC12C (stereo not given) the inhibition was -15.3% (inactive).
With COc1ccc(-c2c(OC)c3c(OC)c4c(cc3oc2=O)OC(C)(C)C=C4)cc1 the inhibition was 5.26% (inactive).
In the case of COc1cc2c(cc1O)[C@@H](Cc1ccc(O)cc1)N(C)CC2, the inhibition was 0.499% (inactive).
For C=CCCCCCCCCCCC[C@@H](O)C[C@@H](O)CO, the inhibition was -7.76% (inactive).
O[n+]1ccccc1[S-].O[n+]1ccccc1[S-].[Zn] was tested, and the inhibition was 12.7% (inactive).
With CC(=O)O[C@H]1CC[C@]2(C)[C@H]3C(=O)C=C4[C@@H]5[C@@H](C)[C@H](C)CC[C@]5(C(=O)O)CC[C@@]4(C)[C@]3(C)CC[C@H]2C1(C)C the inhibition was 4.87% (inactive).
With CC(=O)Oc1cc2c(c(C)c1OC(C)=O)CC=C1[C@@]2(C)CC[C@@]2(C)[C@@H]3C[C@](C)(C(=O)O)CC[C@]3(C)CC[C@]12C the inhibition was 0.972% (inactive).
For COc1cc(O)c2c(=O)c(-c3ccccc3)coc2c1, the inhibition was -1.53% (inactive).
O=C/C=C/c1ccc(O)cc1 was tested, and the inhibition was 1.58% (inactive).
With Oc1cc(O)c2c(c1)O[C@H](c1cc(O)c(O)c(O)c1)[C@H](O)[C@H]2c1c(O)cc(O)c2c1O[C@H](c1cc(O)c(O)c(O)c1)[C@H](O)[C@H]2c1c(O)cc(O)c2c1O[C@H](c1cc(O)c(O)c(O)c1)[C@H](O)C2 the inhibition was 11.5% (inactive).
With C=CCCCCCCCCCCC/C=C/C(O)COC(C)=O (stereo not given) the inhibition was -11.7% (inactive).

Source: PubChem BioAssay
